Where a name gives a salt, the structure may show the parent alone.
How the values were obtained:
Conditions in all cases: compound concentration in added solution (µM; 5 µl added to 20 µl cells): 10; 18 h
A431 [1] = test: LBPA endosome anti-LBPA integrated intensity (sum per cell), Z-score; higher = more LBPA staining
In short: (§1)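 The data are Z-scores, normalised in AcuityXpress, of integrated LBPA or filipin intensity in each cell, either whole-cell or restricted to LBPA endosomes. HeLa MZ or A431 cells, 3,500 per well in 20 µl, were seeded onto 5 µl of 10 µM compound solution in duplicate 384-well plates and incubated 18 h. Fixed cells were stained and imaged, with intensities extracted by MetaXpress segmentation.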

HeLa MZ [2] = test: as above
In short: as §1

A431 [3] = test: whole-cell filipin (free cholesterol) integrated intensity, Z-score; higher = more cholesterol staining
In short: as §1

HeLa MZ [4] = test: as above
In short: as §1

A431 [5] = test: filipin (cholesterol) integrated intensity within LBPA endosomes, Z-score; higher = more cholesterol in LBPA endosomes
In short: as §1

HeLa MZ [6] = test: as above
In short: as §1

With `Cc1cc(-c2ccccc2)nnc1NCCN1CCOCC1` [Minaprine dihydrochloride] the “LBPA endosome anti-LBPA integrated intensity (z-score)” value (A431 [1]) was -0.498, the “LBPA endosome anti-LBPA integrated intensity (z-score)” value (HeLa MZ [2]) was -0.183 and the “whole-cell filipin (z-score)” value (A431 [3]) was -0.925. For the same compound, the “whole-cell filipin (z-score)” value (HeLa MZ [4]) was -0.799, the “filipin (z-score)” value (A431 [5]) was -0.593 and the “filipin (z-score)” value (HeLa MZ [6]) was -0.625.
In the case of `CC(Oc1c(Cl)cccc1Cl)C1=NCCN1` (stereo not drawn) [Lofexidine], the “LBPA endosome anti-LBPA integrated intensity (z-score)” value (A431 [1]) is reported as -0.44, the “LBPA endosome anti-LBPA integrated intensity (z-score)” value (HeLa MZ [2]) is reported as 0.792 and the “whole-cell filipin (z-score)” value (A431 [3]) is reported as -0.761. For the same compound, the “whole-cell filipin (z-score)” value (HeLa MZ [4]) was -0.717, the “filipin (z-score)” value (A431 [5]) was -0.424 and the “filipin (z-score)” value (HeLa MZ [6]) was -0.23.
In the case of `CCOC(=O)/C=C(C)/C=C/C=C(C)/C=C/c1c(C)cc(OC)c(C)c1C` [Etretinate], the “LBPA endosome anti-LBPA integrated intensity (z-score)” value (A431 [1]) is reported as -0.297, the “LBPA endosome anti-LBPA integrated intensity (z-score)” value (HeLa MZ [2]) is reported as 0.358 and the “whole-cell filipin (z-score)” value (A431 [3]) is reported as 0.197. For the same compound, the “whole-cell filipin (z-score)” value (HeLa MZ [4]) was -0.112, the “filipin (z-score)” value (A431 [5]) was -0.399 and the “filipin (z-score)” value (HeLa MZ [6]) was -0.321.
With `COC(=O)N/N=C/c1c[n+]([O-])c2ccccc2[n+]1[O-]` [Carbadox] the “LBPA endosome anti-LBPA integrated intensity (z-score)” value (A431 [1]) was -0.532, the “LBPA endosome anti-LBPA integrated intensity (z-score)” value (HeLa MZ [2]) was -0.164 and the “whole-cell filipin (z-score)” value (A431 [3]) was -0.439. For the same compound, the “whole-cell filipin (z-score)” value (HeLa MZ [4]) was -0.327, the “filipin (z-score)” value (A431 [5]) was -0.53 and the “filipin (z-score)” value (HeLa MZ [6]) was -0.532.
With `CN(CCOc1ccc(CC2SC(=O)NC2=O)cc1)c1ccccn1` (stereo not drawn) [Rosiglitazone Hydrochloride] the “LBPA endosome anti-LBPA integrated intensity (z-score)” value (A431 [1]) was -0.367, the “LBPA endosome anti-LBPA integrated intensity (z-score)” value (HeLa MZ [2]) was 0.286 and the “whole-cell filipin (z-score)” value (A431 [3]) was 0.193. The “whole-cell filipin (z-score)” value (HeLa MZ [4]) was 0.897, the “filipin (z-score)” value (A431 [5]) was -0.277 and the “filipin (z-score)” value (HeLa MZ [6]) was -0.0127.
In the case of `C#C[C@]1(O)CC[C@H]2[C@@H]3CCC4=CCCC[C@@H]4[C@H]3CC[C@@]21C` [Lynestrenol], the “LBPA endosome anti-LBPA integrated intensity (z-score)” value (A431 [1]) is reported as -0.602, the “LBPA endosome anti-LBPA integrated intensity (z-score)” value (HeLa MZ [2]) is reported as -1.13 and the “whole-cell filipin (z-score)” value (A431 [3]) is reported as -1.14. For the same compound, the “whole-cell filipin (z-score)” value (HeLa MZ [4]) was -0.677, the “filipin (z-score)” value (A431 [5]) was -0.563 and the “filipin (z-score)” value (HeLa MZ [6]) was -0.697.
In the case of `OCCN(CCO)c1nc(N2CCCCC2)c2nc(N(CCO)CCO)nc(N3CCCCC3)c2n1` [Dipyridamole], the “LBPA endosome anti-LBPA integrated intensity (z-score)” value (A431 [1]) is reported as 0.808, the “LBPA endosome anti-LBPA integrated intensity (z-score)” value (HeLa MZ [2]) is reported as 0.577 and the “whole-cell filipin (z-score)” value (A431 [3]) is reported as -0.543. The “whole-cell filipin (z-score)” value (HeLa MZ [4]) was -0.536, the “filipin (z-score)” value (A431 [5]) was -0.2 and the “filipin (z-score)” value (HeLa MZ [6]) was -0.39.
`C[C@@H](c1ncncc1F)[C@](O)(Cn1cncn1)c1ccc(F)cc1F` [Voriconazole] was tested, and the “LBPA endosome anti-LBPA integrated intensity (z-score)” value (A431 [1]) was -0.526, the “LBPA endosome anti-LBPA integrated intensity (z-score)” value (HeLa MZ [2]) was -0.198 and the “whole-cell filipin (z-score)” value (A431 [3]) was -0.573. The “whole-cell filipin (z-score)” value (HeLa MZ [4]) was -0.527, the “filipin (z-score)” value (A431 [5]) was -0.605 and the “filipin (z-score)” value (HeLa MZ [6]) was -0.411.
With `CCCc1ncc(C[n+]2ccccc2C)c(N)n1` [Amprolium hydrochloride] the “LBPA endosome anti-LBPA integrated intensity (z-score)” value (A431 [1]) was -0.558, the “LBPA endosome anti-LBPA integrated intensity (z-score)” value (HeLa MZ [2]) was -1.09 and the “whole-cell filipin (z-score)” value (A431 [3]) was -0.581. For the same compound, the “whole-cell filipin (z-score)” value (HeLa MZ [4]) was -0.0131, the “filipin (z-score)” value (A431 [5]) was -0.483 and the “filipin (z-score)” value (HeLa MZ [6]) was -0.419.
`Nc1cc(C(Cl)=C(Cl)Cl)c(S(N)(=O)=O)cc1S(N)(=O)=O` [Clorsulon] was tested, and the “LBPA endosome anti-LBPA integrated intensity (z-score)” value (A431 [1]) was -0.372, the “LBPA endosome anti-LBPA integrated intensity (z-score)” value (HeLa MZ [2]) was 0.212 and the “whole-cell filipin (z-score)” value (A431 [3]) was -0.73. The “whole-cell filipin (z-score)” value (HeLa MZ [4]) was -0.454, the “filipin (z-score)” value (A431 [5]) was -0.454 and the “filipin (z-score)” value (HeLa MZ [6]) was -0.586.
For `O=C(CCCCC(=O)Nc1c(I)cc(I)c(C(=O)O)c1I)Nc1c(I)cc(I)c(C(=O)O)c1I` [Iodipamide], the “LBPA endosome anti-LBPA integrated intensity (z-score)” value (A431 [1]) was -0.326, the “LBPA endosome anti-LBPA integrated intensity (z-score)” value (HeLa MZ [2]) was -0.366 and the “whole-cell filipin (z-score)” value (A431 [3]) was -0.456. For the same compound, the “whole-cell filipin (z-score)” value (HeLa MZ [4]) was -0.377, the “filipin (z-score)” value (A431 [5]) was -0.385 and the “filipin (z-score)” value (HeLa MZ [6]) was -0.472.
For `CC(=O)OCC(=O)NCCCOc1cccc(CN2CCCCC2)c1` [Roxatidine Acetate HCl], the “LBPA endosome anti-LBPA integrated intensity (z-score)” value (A431 [1]) was -0.585, the “LBPA endosome anti-LBPA integrated intensity (z-score)” value (HeLa MZ [2]) was -0.0177 and the “whole-cell filipin (z-score)” value (A431 [3]) was -0.731. The “whole-cell filipin (z-score)” value (HeLa MZ [4]) was -0.282, the “filipin (z-score)” value (A431 [5]) was -0.524 and the “filipin (z-score)” value (HeLa MZ [6]) was -0.38.
`NS(=O)(=O)c1cc2c(cc1Cl)NC(C(Cl)Cl)NS2(=O)=O` (stereo not drawn) [Trichlormethiazide] was tested, and the “LBPA endosome anti-LBPA integrated intensity (z-score)” value (A431 [1]) was -0.262, the “LBPA endosome anti-LBPA integrated intensity (z-score)” value (HeLa MZ [2]) was 0.0655 and the “whole-cell filipin (z-score)” value (A431 [3]) was -0.129. The “whole-cell filipin (z-score)” value (HeLa MZ [4]) was -0.0923, the “filipin (z-score)” value (A431 [5]) was -0.393 and the “filipin (z-score)” value (HeLa MZ [6]) was -0.381.
`CCCCNC(=O)NS(=O)(=O)c1ccc(C)cc1` [Tolbutamide] was tested, and the “LBPA endosome anti-LBPA integrated intensity (z-score)” value (A431 [1]) was -0.288, the “LBPA endosome anti-LBPA integrated intensity (z-score)” value (HeLa MZ [2]) was 0.292 and the “whole-cell filipin (z-score)” value (A431 [3]) was -0.409. The “whole-cell filipin (z-score)” value (HeLa MZ [4]) was -0.426, the “filipin (z-score)” value (A431 [5]) was -0.47 and the “filipin (z-score)” value (HeLa MZ [6]) was -0.503.
`Cc1ncc(C[n+]2csc(CCO)c2C)c(N)n1` [Thiamine hydrochloride] was tested, and the “LBPA endosome anti-LBPA integrated intensity (z-score)” value (A431 [1]) was -0.398, the “LBPA endosome anti-LBPA integrated intensity (z-score)” value (HeLa MZ [2]) was -0.0332 and the “whole-cell filipin (z-score)” value (A431 [3]) was 0.0289. The “whole-cell filipin (z-score)” value (HeLa MZ [4]) was -0.0399, the “filipin (z-score)” value (A431 [5]) was -0.382 and the “filipin (z-score)” value (HeLa MZ [6]) was -0.539.
`O=C1NCCN1c1ncc([N+](=O)[O-])s1` [Niridazole] was tested, and the “LBPA endosome anti-LBPA integrated intensity (z-score)” value (A431 [1]) was -0.413, the “LBPA endosome anti-LBPA integrated intensity (z-score)” value (HeLa MZ [2]) was 0.107 and the “whole-cell filipin (z-score)” value (A431 [3]) was -0.918. The “whole-cell filipin (z-score)” value (HeLa MZ [4]) was -0.144, the “filipin (z-score)” value (A431 [5]) was -0.517 and the “filipin (z-score)” value (HeLa MZ [6]) was -0.432.
For `CNS(=O)(=O)Cc1ccc2[nH]cc(CCN(C)C)c2c1` [Sumatriptan succinate], the “LBPA endosome anti-LBPA integrated intensity (z-score)” value (A431 [1]) was -0.406, the “LBPA endosome anti-LBPA integrated intensity (z-score)” value (HeLa MZ [2]) was 0.265 and the “whole-cell filipin (z-score)” value (A431 [3]) was -0.574. The “whole-cell filipin (z-score)” value (HeLa MZ [4]) was -0.339, the “filipin (z-score)” value (A431 [5]) was -0.423 and the “filipin (z-score)” value (HeLa MZ [6]) was -0.484.
In the case of `CC(CN(C)C)C(C)(O)Cc1ccc(Cl)cc1` (stereo not drawn) [Clobutinol hydrochloride], the “LBPA endosome anti-LBPA integrated intensity (z-score)” value (A431 [1]) is reported as -0.559, the “LBPA endosome anti-LBPA integrated intensity (z-score)” value (HeLa MZ [2]) is reported as 0.835 and the “whole-cell filipin (z-score)” value (A431 [3]) is reported as -0.328. The “whole-cell filipin (z-score)” value (HeLa MZ [4]) was -0.426, the “filipin (z-score)” value (A431 [5]) was -0.624 and the “filipin (z-score)” value (HeLa MZ [6]) was -0.205.

Reference: the supplement of paper PMC6607015
